40 sequences from the supplement of paper PMC6555819 can be followed below.

The experiment concerns LXRb:RXRa (NR concentration 270 nM, RXRa partner concentration 90 nM). As to the kind of experiment: PBM binding z-score (relative to random genomic background probes); higher = stronger binding; sequences stand for … in GC…GCGATTGACAGCGTAGAATGAAGG
Here is the method:
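Protein-binding microarray (Agilent 4x180K custom design, double-stranded 60-nt probes: 5' GC cap, 34-nt variable region, 24-nt constant primer region; full probe sequence given). Purified or IVT nuclear receptor:RXRα heterodimers (3:1 NR:RXRα, mostly 270:90 nM) or homodimers were incubated for 1 h in PBS with 2% milk and no ligand, then detected with Alexa488 antibodies. Fluorescence from o1-orientation probes (~5 replicates averaged) was converted to z-scores against 500 random hg19 background probes. Variable regions are seed direct-repeat (DR0–DR5) sites, all their single-nucleotide variants and half-site ablations.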
TCTTGTAGGTCAATAGAGGTTAAGAAAGTGCGCT: the PBM binding z-score amounted to 5.11.

GATACAGGGTCAAGGTCAGAGTACGCGTATTGAT had a PBM binding z-score of 4.85. In turn, AATACAGGGTAACTAGGCCAGAGTAGGTACGAAT displayed a PBM binding z-score of 0.0448. Sequence TACCCTAGGTCATTCAGGGGCCAGTATAGAAAGC displayed a PBM binding z-score of 4.5. With ATATGTAGGTTAGCTGGGGTCCTTCAGACTAGGC, the PBM binding z-score was determined as 0.853.

Turning to CCTTACGGGTCACTCCAGGTTATATCATCGGAGT, the PBM binding z-score is 5.38. Regarding CCTTACGGGTCACGAGGTCATAGCACGACGAGCG, the PBM binding z-score was found to be 5.05.

CCTACTGGGCCACTAAAGGTCATTGATTCAGTGA came in with a PBM binding z-score of 5.49. In turn, CCTTACGGGTAACGAGGTTATAGCACGACGAGCG showed a PBM binding z-score of 0.414.

The sequence CGAACTAGGTCGAGGACAGTGAATCTCCGCACGC displayed a PBM binding z-score of -0.262.

As for CGTCCGAGGTCAAGGTCAGTGAAAGAGACTCGAA, the PBM binding z-score amounted to 5.26. In turn, TAGCCTAGTTCATGCGGGCCAGTATAGTGTCGGC registered a PBM binding z-score of -0.398. Sequence GCTGCGAGGTCAACTGATGGTCAGCTAAAGCTCG yielded a PBM binding z-score of 5.07. For GCTTACGGGTCCAAGGTTATAGCATGAATAGAAT, the PBM binding z-score stood at 0.855. Consider AGAATGAGGTTACTAAAGATCAGGGAAACGCTTG, for which the PBM binding z-score is 5.45.

The sequence GCTGCTAGGTCAACTGATGGTCAACTAAAGCTCG had a PBM binding z-score of 2.47. Consider GCTAGTTGGTCAGTAAAAGGTGACACACCGGTCG, for which the PBM binding z-score amounted to 0.263. Sequence GGAACGAGGTCATTCGAGTTGATAGCATGGCGAT returned a PBM binding z-score of 4.8.

The sequence ACTCGGATGACAAAGGTCAGAGCTACGCCAGTGA had a PBM binding z-score of 3.36. CGAACTAGGTCATCCAGGTCAGTGAATACATTGA returned a PBM binding z-score of 2.98. The same measure for TGTCAAAGTTCAAAGGTGACGTAAGTATCCACAC: 5.06; for GCTTACAGGTCAAAGGTTATAGCATGAATAGAAT: 6.06; for GCTGCTAGGTCAACTGATGGTCACCTAAAGCTCG: 2.31. Take CGAACTAGGTCTAAGGACAGTGAAAGGCGACGTA: the PBM binding z-score was -0.844. In the case of TCTCGGAGGACACCAAAGGTCAGAGCTCGACATC, the PBM binding z-score was 3.46. On to ATCTCTAGGTTAAGATAGTTCAGTGAATGCAAAT, for which the PBM binding z-score was found to be 3.33. In the case of TAGCCTAGGTCATGGGCCAGTGTACCACGCGAAC, the PBM binding z-score came to 2.46. The sequence TCTCGGAGGAAACGAAAGGTCAGAGCTCGACATC gave a PBM binding z-score of 3.1. As for CCTCGGAGGTCAACAGGAGGTCAGAGCTGCCAGA, the figure is 5.75; as for ATCGAAAGGTCGAAGGTGCGTATACCCACCCGAA, 2.33; as for CGTCCAAGGTCAATGCTAGATCAGTGAAAGCATT, 3.56. With CTCGAAAGGTCGTGCTCAGATGAGTATACCAAAC, the PBM binding z-score was found to be 3.44. In turn, AGAATGAGGTCAAGATCAGGGAAACAGAATACAT showed a PBM binding z-score of 5.08. In turn, CAAACTAGGTCACGAGAGGTCAAAGTCGAATGAC gave a PBM binding z-score of 7.33. As for ACTCGGTGGACAAAGGTCAGAGCTACGCCAGTGA, the figure is 2.99; as for CACACTAGGTCACAGAGGTCAAAGTCCGTGCGTA, 6.24; as for ATATGTAGGTTAGCTGAGGTCATTCAGACTAGGC, 4.72. Sequence CGTCCAAGGTCATAGAGGTCAGTGAATGCCGAGT yielded a PBM binding z-score of 5.69. CGTCCAAAGTCAAAGGTCAGTGAAGAGATGACGG had a PBM binding z-score of 3.44. Turning to CCGAGAAGGTTACGAGGGGGCATTCAGTGCGAAT, the PBM binding z-score was found to be 7.2.
